Data taken from PubChem BioAssay (NCATS).
Several values for one entry are separate records, joined by “and”; a condition that tells them apart may be missing. Identical values can stand only once. Results filed as inconclusive are left out. Activity calls are given as the source filed them. Unless noted, calls follow the shape of the dose curve; as a rule, active = well fitted curve in the direction sought with a large enough effect; inconclusive = small, poorly fitted or top-dose-only effect, or another doubt; inactive = no such curve, though single readings can be large; an effect the other way counts as inactive or inconclusive. Where a SMILES comes first, the peptide text is derived from it. The star is where a group is joined. Cbz = O=C(OCc1ccccc1)*

Columns and labels:
[1] = molecular target: Cellular tumor antigen p53 (Homo sapiens) (UniProt P04637); test: Primary qHTS for small molecule compounds that upregulate eGFP-tagged delta133p53alpha (in N-terminal) cells. (AID 2060322); details: NCI-H358 eGFP-delta133p53alpha fluorescence, 24 h; activation: active compounds read high;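 also: cells pre-induced with doxycycline then dosed without doxycycline; 0% = DMSO vehicle and 100% = reference activator; nearly all actives have a fitted effect of over 75% in size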
Outline: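 NCI-H358 cells pre-induced 24 h with 10 ng/ml doxycycline for eGFP-delta133p53alpha, plated dox-free and exposed 24 h at 37C to titrated compounds. Fixed, Hoechst-stained; gated GFP peak intensity by laser scanning cytometry, normalized to DMSO (0%) and 57.5 uM 5-azacytidine (100%).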

[2] = molecular target: Cellular tumor antigen p53 (Homo sapiens) (UniProt P04637); test: Primary qHTS for small molecule compounds that upregulate eGFP-tagged delta133p53alpha (in C-terminal) cells. (AID 2060324); details: NCI-H358 delta133p53alpha-eGFP (C-terminal tag), GFP fluorescence imaging, 24 h; series mostly up to 57.5 µM;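 also: 0% = DMSO wells and 100% = 57.5 µM 5-azacytidine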
Outline: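 Read-out: gated-cell GFP peak intensity (laser scanning cytometer), plate-normalized with DMSO as 0% activity, after 24 h compound exposure at 37C. Cells were C-terminal eGFP-tagged delta133p53alpha NCI-H358, doxycycline-induced (100 ng/ml, 24 h) before plating.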

[3] = molecular target: Aldehyde dehydrogenase, mitochondrial (Homo sapiens) (UniProt P05091); test: qHTS for Inhibitors of the Aldehyde Dehydrogenase Family (ALDH2) Validation screens (AID 2061302; active = well fitted inhibition curve with a large enough effect; title and protocol of this record describe different tests;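 also: plate controls were DMSO vehicle for no effect and maximal DPI positive control response for full effect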); details: ALDH inhibition qHTS; series mostly up to 42.6 µM
[4] = molecular target: Retinaldehyde dehydrogenase 3 (Homo sapiens) (UniProt P47895); test: qHTS for Inhibitors of the Aldehyde Dehydrogenase Family (ALDH1A3) Validation screen (AID 2061312); details: ALDH1A3 enzyme inhibition qHTS validation, fluorescence; series mostly up to 84.7 µM; also: % is scaled to controls: 0 for no effect and ±100 for the full control effect; nearly all actives have a fitted effect of over 45% in size

Sequence of Cellular tumor antigen p53 (Homo sapiens) (P04637 whole entry, looked up): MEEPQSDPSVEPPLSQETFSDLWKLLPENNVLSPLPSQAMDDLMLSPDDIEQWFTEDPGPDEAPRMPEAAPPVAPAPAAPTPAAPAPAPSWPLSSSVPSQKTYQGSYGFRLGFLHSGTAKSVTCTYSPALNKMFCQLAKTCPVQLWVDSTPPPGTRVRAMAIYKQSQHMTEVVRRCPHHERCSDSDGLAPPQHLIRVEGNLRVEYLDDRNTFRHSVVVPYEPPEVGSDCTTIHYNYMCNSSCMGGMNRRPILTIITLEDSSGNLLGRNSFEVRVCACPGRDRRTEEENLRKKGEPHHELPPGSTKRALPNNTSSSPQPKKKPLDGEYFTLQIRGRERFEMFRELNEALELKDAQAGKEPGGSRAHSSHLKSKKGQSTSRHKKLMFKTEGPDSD

Cn1c(=O)[nH]c2ncn(C)c2c1=O
inactive: activation [1] -21.1% | Potency [2] | Potency [3] | Potency [4]

COC1(C2=NCCN2)COc2ccccc2O1 (centres undefined)
inactive: activation [1] -0.599% | Potency [2] | Potency [3] | Potency [4]

N[C@@H](COP(=O)(O)O)C(=O)O
inactive: activation [1] -2.51% and -5.8% | Potency [2] | Potency [3] | Potency [4]

COc1ccc(CCN(C)CCCC(C#N)(c2cc(OC)c(OC)c(OC)c2)C(C)C)cc1OC (centres undefined)
inactive: activation [1] -8.73% | Potency [2] | Potency [3] | Potency [4]

C[N+](C)(C)CCCCCC[N+](C)(C)C
inactive: activation [1] -20.9% and 7.49% and -11.5% | Potency [2] | Potency [3] | Potency [4]

N[C@H](C(=O)O)[C@H](Cc1ccccc1)C(=O)O
inactive: activation [1] 1.24% | Potency [2] | Potency [3] | Potency [4]

Cc1ccc([N+](=O)[O-])cc1S(=O)(=O)N(C)C
inactive: activation [1] -2.98% | Potency [2] | Potency [3] | Potency [4]

Nc1nc(Nc2ccccc2)nc2c1ncn2[C@@H]1O[C@H](CO)[C@@H](O)[C@H]1O
inactive: activation [1] 8.56% | Potency [2] | Potency [3] | Potency [4]

CC1CNCCN1S(=O)(=O)c1cccc2cnccc12 (centres undefined)
inactive: activation [1] -28.4% | Potency [2] | Potency [3] | Potency [4]

CNC1(C)C2CCC(C2)C1(C)C (centres undefined)
inactive: activation [1] -45.5% | Potency [2] | Potency [3] | Potency [4]

CN(C)C(=O)Oc1cccc([N+](C)(C)C)c1
inactive: activation [1] -10.7% and -13.7% | Potency [2] | Potency [3] | Potency [4]

COC(=O)C(N)Cc1ccc(Cl)cc1 (centres undefined)
inactive: activation [1] -12% | Potency [2] | Potency [3] | Potency [4]

O=C(O)CC[C@@H](C(=O)O)N1C(=O)c2ccccc2C1=O
inactive: activation [1] -14.6% | Potency [2] | Potency [3] | Potency [4]

C=CC[C@H](N)C(=O)O
inactive: activation [1] -35.4% | Potency [2] | Potency [3] | Potency [4]

NC(CCCP(=O)(O)O)C(=O)O (centres undefined)
inactive: activation [1] 34.5% | Potency [2] | Potency [3] | Potency [4]

N[C@H](C(=O)O)c1cc(O)cc(O)c1
inactive: activation [1] -2.9% | Potency [2] | Potency [3] | Potency [4]

Clc1nccc2c1ccc1ccccc12
inactive: activation [1] -42.2% | Potency [2] | Potency [3] | Potency [4]

CC1CCN(CC[C@H]2CCCN2S(=O)(=O)c2cccc(O)c2)CC1
inactive: activation [1] -4.01% | Potency [2] | Potency [3] | Potency [4]

CCCN(CC1CC1)c1nc(C)nc(Nc2c(Cl)cc(Cl)cc2Cl)c1Cl
inactive: activation [1] -22.7% | Potency [2] | Potency [3] | Potency [4]

CCCCCCCCCCCCCCSCC(=O)O
inactive: activation [1] -11% | Potency [2] | Potency [3] | Potency [4]

CC(C)[C@H](NC(=O)OCc1ccccc1)C(=O)N[C@H](C=O)Cc1ccccc1 (Cbz-Val-Phe-aldehyde)
inactive: activation [1] -5.34% | Potency [2] | Potency [3] | Potency [4]

CC(C(=O)O)c1ccc(CC2CCCC2=O)cc1 (centres undefined)
inactive: activation [1] -10% and 11.7% | Potency [2] | Potency [3] | Potency [4]

NC1C=CC=C(C(=O)O)C1 (centres undefined)
inactive: activation [1] -22% | Potency [2] | Potency [3] | Potency [4]

CNCC[C@H](Oc1ccc(C(F)(F)F)cc1)c1ccccc1
inactive: activation [1] -46.5% | Potency [2] | Potency [3] | Potency [4]

N[C@H](C(=O)O)[C@H]1C[C@@H]1C(=O)O
inactive: activation [1] 6.82% | Potency [2] | Potency [3] | Potency [4]

NCCCCN=C(N)N
inactive: activation [1] -3.8% | Potency [2] | Potency [3] | Potency [4]
